Laboratory results: the supplement of paper PMC8728848
This is one part of a sample in which the strongest signals are shown more often than they occur.

Tests used:
Assay in all cases: glycan array binding signal (z-score within array); higher = stronger binding
Conditions in all cases: glycan notation: IUPAC condensed, linker removed
[1] = target: Fuc(a1-2)Gal(b1-3)GalNAc(a1-3)[Fuc(a1-2)]Gal(b1-4)Glc
Procedure, shortened: (§1)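 The binding signal is a Z-score computed within each array and averaged over linkers. Arrays of the same protein sequence at different concentrations or buffers were also averaged together. Data originate from 3228 arrays in the Consortium for Functional Glycomics database, kept only where the protein sequence was available.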

[2] = target: Fuc(a1-2)Gal(b1-3)[Fuc(a1-4)]GlcNAc(b1-2)Man(a1-3)[Fuc(a1-2)Gal(b1-3)[Fuc(a1-4)]GlcNAc(b1-2)Man(a1-6)]Man(b1-4)GlcNAc(b1-4)[Fuc(a1-6)]GlcNAc(b1-4)[Fuc(a1-6)]GlcNAc
Procedure, shortened: as §1

Fuc(a1-2)Gal(b1-4)Glc6S = target: Fuc(a1-2)Gal(b1-4)Glc6S
Procedure, shortened: as §1

[3] = target: Fuc(a1-2)Gal(b1-4)GlcNAc(b1-3)GalNAc
Procedure, shortened: as §1

[4] = target: Fuc(a1-2)Gal(b1-4)[Fuc(a1-3)]GlcNAc(b1-3)Gal(b1-4)[Fuc(a1-3)]GlcNAc
Procedure, shortened: as §1

[5] = target: Fuc(a1-2)[Gal(a1-3)]Gal(b1-3)GlcNAc(b1-3)GalNAc
Procedure, shortened: as §1

[6] = target: Fuc(a1-2)[GalNAc(a1-3)]Gal(b1-4)GlcNAc(b1-2)Man(a1-3)[Fuc(a1-2)[GalNAc(a1-3)]Gal(b1-4)GlcNAc(b1-2)Man(a1-6)]Man(b1-4)GlcNAc(b1-4)GlcNAc
Procedure, shortened: as §1

[7] = target: Fuc(a1-3)[Gal(b1-4)]GlcNAc(b1-6)[Gal(b1-3)GlcNAc(b1-3)]Gal(b1-4)Glc
Procedure, shortened: as §1

Fuc(a1-4)GlcNAc = target: Fuc(a1-4)GlcNAc
Procedure, shortened: as §1

Gal(a1-3)Gal(b1-3)GlcNAc = target: Gal(a1-3)Gal(b1-3)GlcNAc
Procedure, shortened: as §1

[8] = target: Gal(a1-4)Gal(b1-4)GlcNAc(b1-2)Man(a1-3)[Gal(a1-4)Gal(b1-4)GlcNAc(b1-2)Man(a1-6)]Man(b1-4)GlcNAc(b1-4)GlcNAc
Procedure, shortened: as §1

[9] = target: Gal(b1-3)GalNAc(a1-3)[Fuc(a1-2)]Gal(b1-4)Glc
Procedure, shortened: as §1

Gal(b1-3)GlcNAc(b1-2)Man = target: Gal(b1-3)GlcNAc(b1-2)Man
Procedure, shortened: as §1

[10] = target: Gal(b1-3)[GlcNAc(b1-6)]GalNAc
Procedure, shortened: as §1

[11] = target: Gal(b1-3)[Neu5Ac(a2-6)]GlcNAc(b1-4)Gal(b1-4)Glc
Procedure, shortened: as §1

[12] = target: Gal(b1-4)GalNAc(b1-3)[Fuc(a1-2)]Gal(b1-4)GlcNAc
Procedure, shortened: as §1

Gal(b1-4)GlcNAc(b1-2)Man = target: Gal(b1-4)GlcNAc(b1-2)Man
Procedure, shortened: as §1

[13] = target: Gal(b1-4)GlcNAc(b1-2)Man(a1-6)Man(b1-4)GlcNAc(b1-4)GlcNAc
Procedure, shortened: as §1

[14] = target: Gal(b1-4)GlcNAc(b1-2)[Gal(b1-4)GlcNAc(b1-6)]Man(a1-6)[GlcNAc(b1-4)][Gal(b1-4)GlcNAc(b1-2)Man(a1-3)]Man(b1-4)GlcNAc(b1-4)GlcNAc
Procedure, shortened: as §1

[15] = target: Gal(b1-4)GlcNAc(b1-3)Gal(b1-4)Glc
Procedure, shortened: as §1

[16] = target: Gal(b1-4)GlcNAc(b1-3)Gal(b1-4)GlcNAc
Procedure, shortened: as §1

[17] = target: Gal(b1-4)GlcNAc(b1-3)Gal(b1-4)GlcNAc(b1-3)Gal(b1-4)GlcNAc
Procedure, shortened: as §1

[18] = target: Gal(b1-4)GlcNAc(b1-3)Gal(b1-4)GlcNAc(b1-3)Gal(b1-4)GlcNAc(b1-2)Man(a1-3)[Gal(b1-4)GlcNAc(b1-3)Gal(b1-4)GlcNAc(b1-3)Gal(b1-4)GlcNAc(b1-2)Man(a1-6)]Man(b1-4)GlcNAc(b1-4)GlcNAc
Procedure, shortened: as §1

[19] = target: Gal(b1-4)GlcNAc(b1-3)Gal(b1-4)GlcNAc(b1-3)Gal(b1-4)GlcNAc(b1-2)Man(a1-3)[Gal(b1-4)GlcNAc(b1-3)Gal(b1-4)GlcNAc(b1-3)Gal(b1-4)GlcNAc(b1-2)Man(a1-6)]Man(b1-4)GlcNAc(b1-4)[Fuc(a1-6)]GlcNAc
Procedure, shortened: as §1

[20] = target: Gal(b1-4)GlcNAc(b1-3)Gal(b1-4)GlcNAc(b1-3)Gal(b1-4)GlcNAc(b1-2)[Gal(b1-4)GlcNAc(b1-3)Gal(b1-4)GlcNAc(b1-3)Gal(b1-4)GlcNAc(b1-6)]Man(a1-6)[Gal(b1-4)GlcNAc(b1-3)Gal(b1-4)GlcNAc(b1-3)Gal(b1-4)GlcNAc(b1-2)Man(a1-3)]Man(b1-4)GlcNAc(b1-4)[Fuc(a1-6)]GlcNAc
Procedure, shortened: as §1

[21] = target: Gal(b1-4)GlcNAc(b1-3)Gal(b1-4)GlcNAc(b1-3)Gal(b1-4)GlcNAc(b1-3)Gal(b1-4)GlcNAc(b1-2)[Gal(b1-4)GlcNAc(b1-3)Gal(b1-4)GlcNAc(b1-3)Gal(b1-4)GlcNAc(b1-3)Gal(b1-4)GlcNAc(b1-6)]Man(a1-6)[Gal(b1-4)GlcNAc(b1-3)Gal(b1-4)GlcNAc(b1-3)Gal(b1-4)GlcNAc(b1-3)Gal(b1-4)GlcNAc(b1-2)Man(a1-3)]Man(b1-4)GlcNAc(b1-4)[Fuc(a1-6)]GlcNAc
Procedure, shortened: as §1

[22] = target: Gal(b1-4)GlcNAc(b1-3)Gal(b1-4)GlcNAc(b1-3)Gal(b1-4)GlcNAc(b1-3)Gal(b1-4)GlcNAc(b1-3)Gal(b1-4)GlcNAc(b1-3)Gal(b1-4)GlcNAc(b1-2)Man(a1-3)[Gal(b1-4)GlcNAc(b1-3)Gal(b1-4)GlcNAc(b1-3)Gal(b1-4)GlcNAc(b1-3)Gal(b1-4)GlcNAc(b1-3)Gal(b1-4)GlcNAc(b1-3)Gal(b1-4)GlcNAc(b1-2)Man(a1-6)]Man(b1-4)GlcNAc(b1-4)GlcNAc
Procedure, shortened: as §1

[23] = target: Gal(b1-4)GlcNAc(b1-3)Gal(b1-4)[Fuc(a1-3)]GlcNAc(b1-3)Gal(b1-4)[Fuc(a1-3)]GlcNAc
Procedure, shortened: as §1

Gal(b1-6)Gal = target: Gal(b1-6)Gal
Procedure, shortened: as §1

Gal3S(b1-4)Glc = target: Gal3S(b1-4)Glc
Procedure, shortened: as §1

GalNAc(b1-3)Gal = target: GalNAc(b1-3)Gal
Procedure, shortened: as §1

[24] = target: GalNAc(b1-3)Gal(a1-4)Gal(b1-4)GlcNAc(b1-3)Gal(b1-4)Glc
Procedure, shortened: as §1

[25] = target: GalNAc(b1-4)GlcNAc(b1-2)Man(a1-3)[GalNAc(b1-4)GlcNAc(b1-2)Man(a1-6)]Man(b1-4)GlcNAc(b1-4)GlcNAc
Procedure, shortened: as §1

GalNAc(b1-6)GalNAc = target: GalNAc(b1-6)GalNAc
Procedure, shortened: as §1

GalNAc3S(b1-4)GlcNAc3S = target: GalNAc3S(b1-4)GlcNAc3S
Procedure, shortened: as §1

[26] = target: GlcNAc(a1-4)Gal(b1-4)GlcNAc(b1-3)Gal(b1-4)[Fuc(a1-3)]GlcNAc(b1-3)Gal(b1-4)[Fuc(a1-3)]GlcNAc
Procedure, shortened: as §1

[27] = target: GlcNAc(b1-2)[GlcNAc(b1-4)]Man(a1-3)[GlcNAc(b1-4)][GlcNAc(b1-2)[GlcNAc(b1-6)]Man(a1-6)]Man(b1-4)GlcNAc(b1-4)[Fuc(a1-6)]GlcNAc
Procedure, shortened: as §1

[28] = target: GlcNAc(b1-3)Gal(b1-4)GlcNAc(b1-3)Gal(b1-4)GlcNAc(b1-2)Man(a1-3)[GlcNAc(b1-3)Gal(b1-4)GlcNAc(b1-3)Gal(b1-4)GlcNAc(b1-2)Man(a1-6)]Man(b1-4)GlcNAc(b1-4)GlcNAc
Procedure, shortened: as §1

[29] = target: GlcNAc(b1-3)Gal(b1-4)GlcNAc(b1-3)[GlcNAc(b1-3)Gal(b1-4)GlcNAc(b1-3)]GalNAc
Procedure, shortened: as §1

[30] = target: Man(a1-2)Man(a1-3)[Man(a1-6)]Man(a1-6)[Man(a1-2)Man(a1-3)]Man(b1-4)GlcNAc(b1-4)GlcNAc
Procedure, shortened: as §1

Man(b1-4)GlcNAc = target: Man(b1-4)GlcNAc
Procedure, shortened: as §1

Neu5Ac(a2-3)Gal = target: Neu5Ac(a2-3)Gal
Procedure, shortened: as §1

[31] = target: Neu5Ac(a2-3)Gal(b1-3)GalNAc(b1-4)Gal(b1-4)Glc
Procedure, shortened: as §1

[32] = target: Neu5Ac(a2-3)Gal(b1-4)GlcNAc(b1-2)Man(a1-3)[Neu5Ac(a2-3)Gal(b1-4)GlcNAc(b1-2)Man(a1-6)]Man(b1-4)GlcNAc(b1-4)[Fuc(a1-6)]GlcNAc
Procedure, shortened: as §1

[33] = target: Neu5Ac(a2-6)Gal(b1-3)GlcNAc(b1-3)[Gal(b1-4)GlcNAc(b1-6)]Gal(b1-4)Glc
Procedure, shortened: as §1

[34] = target: Neu5Ac(a2-6)Gal(b1-4)GlcNAc(b1-2)Man(a1-3)[Gal(b1-4)GlcNAc(b1-2)Man(a1-6)]Man(b1-4)GlcNAc(b1-4)GlcNAc
Procedure, shortened: as §1

[35] = target: Neu5Ac(a2-6)Gal(b1-4)GlcNAc6S
Procedure, shortened: as §1

[36] = target: Neu5Gc(a2-3)Gal(b1-4)[Fuc(a1-3)]GlcNAc
Procedure, shortened: as §1

B1: B1567 (Bifidobacterium sp) (protein)
chain: MKFTTAKKAVALTGAVAMLVSVAACGSDSGKSSQPAQDSDVKEITVWAWEPSLTQVAKDFEKETGIKVDLKNVGTNTKEYTQLDNAIEAGSGAPDVAQVEYYAVPQYAIKGNLLDITDKTSGYKDFYTPGPWASVQFAGKVYGLPMDSGPMAFFYNKEVFDKAGVDAEQIKTWDQYYDAAKKIHALGDNYYITSDTGDAGFFDSMTWLAGAKPFQTSSDGSEVTVNLTEDKGVKTFTDFWQKLLDEGLLDTKTAGWSEDWFKGMVDGTIASLFTGAWMPANLANSAADGAGKWRVTQMPTADGSTTNSENGGSSLAVLASTKKADAAYQFIEYANHGAGVATRVAGGAFPADKASLEKDSFKNATTVKNADGQDVDYFGGQKYNEVLAQAAENVSSGYQFLPFEVKARTIFGDYFGKSYTGDQKLSDGVAAWQKALQDYGKDQGFTVK
glycan array binding signal (z-score) [1]: -0.161
glycan array binding signal (z-score) [2]: -0.08
glycan array binding signal (z-score) (Fuc(a1-2)Gal(b1-4)Glc6S): -0.184
glycan array binding signal (z-score) [3]: -0.127
glycan array binding signal (z-score) [4]: -0.104
glycan array binding signal (z-score) [5]: -0.097
glycan array binding signal (z-score) [6]: 0.019
glycan array binding signal (z-score) [7]: -0.15
glycan array binding signal (z-score) (Fuc(a1-4)GlcNAc): -0.077
glycan array binding signal (z-score) (Gal(a1-3)Gal(b1-3)GlcNAc): -0.129
glycan array binding signal (z-score) [8]: 0.067
glycan array binding signal (z-score) [9]: -0.013
glycan array binding signal (z-score) (Gal(b1-3)GlcNAc(b1-2)Man): 0.008
glycan array binding signal (z-score) [10]: -0.138
glycan array binding signal (z-score) [11]: -0.133
glycan array binding signal (z-score) [12]: -0.08
glycan array binding signal (z-score) (Gal(b1-4)GlcNAc(b1-2)Man): -0.12
glycan array binding signal (z-score) [13]: -0.101
glycan array binding signal (z-score) [14]: -0.145
glycan array binding signal (z-score) [15]: 14.9
glycan array binding signal (z-score) [16]: 0.588
glycan array binding signal (z-score) [17]: 1.4
glycan array binding signal (z-score) [18]: 0.282
glycan array binding signal (z-score) [19]: 0.333
glycan array binding signal (z-score) [20]: 0.271
glycan array binding signal (z-score) [21]: 0.348
glycan array binding signal (z-score) [22]: 1.66
glycan array binding signal (z-score) [23]: 1.8
glycan array binding signal (z-score) (Gal(b1-6)Gal): 11
glycan array binding signal (z-score) (Gal3S(b1-4)Glc): -0.135
glycan array binding signal (z-score) (GalNAc(b1-3)Gal): -0.116
glycan array binding signal (z-score) [24]: -0.139
glycan array binding signal (z-score) [25]: 0.398
glycan array binding signal (z-score) (GalNAc(b1-6)GalNAc): -0.095
glycan array binding signal (z-score) (GalNAc3S(b1-4)GlcNAc3S): -0.058
glycan array binding signal (z-score) [26]: 0.042
glycan array binding signal (z-score) [27]: -0.12
glycan array binding signal (z-score) [28]: 0.008
glycan array binding signal (z-score) [29]: -0.052
glycan array binding signal (z-score) [30]: 0.007
glycan array binding signal (z-score) (Man(b1-4)GlcNAc): -0.154
glycan array binding signal (z-score) (Neu5Ac(a2-3)Gal): -0.108
glycan array binding signal (z-score) [31]: -0.112
glycan array binding signal (z-score) [32]: -0.063
glycan array binding signal (z-score) [33]: -0.118
glycan array binding signal (z-score) [34]: -0.128
glycan array binding signal (z-score) [35]: -0.094
glycan array binding signal (z-score) [36]: -0.036
